PubChem BioAssay (NCI)
This is part of a sample that, as a whole, favours compounds with a hit. Of some 83,000 tested, about 20% had one in any assay.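 Testing used 96-well plates and a 48-hour single-concentration exposure. Example: -40 means 40% of the starting cells died.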 Calls of active or inactive are those of the source. How the source made its calls: active means growth percent below 10; inactive means the rest.

Tested on: NCI/ADR-RES ovarian
Assay: NCI-60 one-dose screen, 48 h (100 = growth as untreated, 0 = no growth, -100 = all killed)
Settings: 10 µM unless noted

SMILES | growth
COc1cc(OC)c(S(N)(=O)=O)cc1C(C)=O | 111% (inactive)
O=S(=O)(Nc1ccc2c(c1)OCO2)c1ccc(-c2cnc(C3CC3)o2)cc1 | 16.6% (inactive)
COc1cccc2c1CN(C(=O)c1ccc(O)c(C(=O)N3Cc4ccc(OCCC[P+](c5ccccc5)(c5ccccc5)c5ccccc5)cc4C3)c1)C2 | 103% (inactive)
O=S(=O)(Nc1ccc(I)cc1Cl)c1ccc(-c2cnc(C3CC3)o2)cc1 | 28.1% (inactive)
C=C(C=O)[C@@H]1CC[C@]2(CO)CC[C@]3(C)[C@H](CC[C@@H]4[C@@]5(C)CCCNC(C)(C)[C@@H]5CC[C@]43C)[C@@H]12 | 65.3% (inactive)
C=CCn1c(SCC(=O)Nc2ccc(C(=O)/C=C/c3cccc([N+](=O)[O-])c3)cc2)nnc1-c1c[nH]c2ccccc12 | 101% (inactive)
CNC(=O)c1c(NC(=O)c2cccc(C(F)(F)F)c2F)sc2c1CCC(=O)C2 | 7.77% (active)
COc1ccc(C2c3sc4c(C)cccc4c3Oc3nc(CC(=O)Nc4ccccc4)[nH]c(=O)c32)cc1 (stereo not given) | 38.7% (inactive)
COCCNc1ccc2ncc(C#Cc3cncc(C(=O)Nc4ccc(CN5CCN(C)CC5)c(C(F)(F)F)c4)c3)n2n1 | 43.9% (inactive)
CCN1CCN(C(=O)[C@]23CCC(C)(C)C[C@H]2C2=CC[C@@H]4[C@@]5(C)Cc6c([nH]c7ccccc67)C(C)(C)[C@@H]5CC[C@@]4(C)[C@]2(C)CC3)CC1 | 87% (inactive)
CCn1c(SCC(=O)Nc2cccc(C(=O)/C=C/c3ccc(C)cc3)c2)nc2ccccc2c1=O | 91% (inactive)
CN1c2ccccc2Sc2cc(C=C(C#N)C#N)ccc21 | 89.7% (inactive)
CN1CCN(Cc2ccc(NC(=O)c3cncc(C#Cc4cnn5cccnc45)c3)cc2C(F)(F)F)CC1 | 26.5% (inactive)
N#Cc1cccc(/C(N)=N/C(N)=N/c2nc3ccccc3s2)c1 | 14.3% (inactive)
NS(=O)(=O)c1ccc(Nc2nc(N/N=C/c3c[nH]c4ccccc34)nc(Nc3ccccc3)n2)cc1 | 93.5% (inactive)
N#C/C(=C\c1ccc(-c2ccc(Cl)cc2Cl)o1)c1ccc(F)cc1 | 93.7% (inactive)
O=C1/C(=C/C=C/c2ccco2)SC(=S)N1C1CCCCC1 | 99% (inactive)
O=C(Nc1cccc(Cl)c1)Nc1nc2ccc([N+](=O)[O-])cc2o1 | 10.4% (inactive)

SMILES | growth
COc1cccc(C(=O)Nc2cccc(C#Cc3cccc4[nH]nc(N)c34)c2)c1 | 45.5% (inactive)
COc1cc(OC)c(S(N)(=O)=O)cc1C(=O)/C=C/c1ccc(Cl)cc1 | 20% (inactive)
COc1cc2nc(Cl)nc(Nc3cccc(C4=Nc5c(N)nc(N)nc5NC(c5ccc(Br)cc5)C4)c3)c2cc1OC (stereo not given) | 86.6% (inactive)
CC1=N[C@@H]2CN(C(=O)OC(C)(C)C)C[C@@H]2n2c1cc1ccccc1c2=O | 100% (inactive)
O=S(=O)(NCCNc1nccc(-n2cnc3ccccc32)n1)c1ccc(Br)cc1 | 97.6% (inactive)
Cc1cc(-c2ccc(Cl)cc2)n(Cc2nnc(SCC(=O)Nc3ccc(S(N)(=O)=O)cc3)n2C2CCCCC2)n1 | 106% (inactive)
COc1cc(OC)cc(C(=O)Nc2sc3c(c2C(N)=O)CCC(=O)C3)c1 | 53.9% (inactive)
COc1cccc2cc(-c3cc4ccccc4[nH]3)/c(=N\NC(=O)c3ccc(Cl)cc3)oc12 | 13.3% (inactive)
CC(C)(C)c1ccc(CC(=O)Nc2sc3c(c2C(N)=O)CCC(=O)C3)cc1 | 3.51% (active)
c1cn2c(ccc3nc(-c4cn[nH]c4)c4c(c32)CCCC4)n1 | 77.3% (inactive)
COc1cc(-c2nn(C(C)(C)C)cc2-c2ccnc(NCCCNS(=O)(=O)c3ccc(F)cc3)n2)ccc1Cl | 79.9% (inactive)
Clc1nc2ccccc2nc1-c1nnc(C2CCCCC2)o1 | 107% (inactive)
CCCn1cnc2c(c1=N)C(c1ccc(F)cc1)c1sc3c(CC)cccc3c1O2 (stereo not given) | -13.9% (active)
COc1ccc(-n2c(/C=C3\C(=O)Nc4ccccc43)ccc2CO)cc1 | 102% (inactive)
N#Cc1ccccc1Cn1c2nc(=N)c3ccccc3c-2nc2ccccc21 | 71.1% (inactive)
COc1cc2nc(Cl)nc(Nc3cccc(C4=Nc5c(N)nc(N)nc5NC(c5ccc(F)cc5)C4)c3)c2cc1OC (stereo not given) | 80% (inactive)
CCn1c2ccccc2c2cc(-n3nncc3-c3ccccc3)ccc21 | 6.13% (active)
